About 2,700 (4%) of roughly 68,000 compounds showed an effect of 50% or more. The sample as a whole holds a higher share of strong results than the screen did.

The values that follow come from ChEMBL document CHEMBL4513216, “Probing the Open Global Health Chemical Diversity Library for Multistage-Active Starting Points for Next-Generation Antimalarials” (ACS Infect Dis, 2020).

The assay deals with Plasmodium berghei. The experiment in a line: Screen against P. berghei liver stage (PbLuc), transformed with Luciferase, at 2uM. The following applies: tested at 2 uM. In kind it is functional, HepG2.
In the case of `CCN(CC1CCOCC1)C(=O)C1CC(=O)N(Cc2cccnc2)C1` (stereo not given), the INHIBITION is on record as 10.83%. To `Cc1nn(C)c(C)c1CN(C)C(C(=O)O)c1ccc(F)cc1F` (stereo not given) belongs 13.99%; to `O=C(Nc1cnn(CCN2CCOCC2)c1)c1ccccc1Cl`, 28.33%.

`NC(=O)NC(=O)C(c1ccccc1)N1CCN(Cc2ccsc2)CC1` (stereo not given): the INHIBITION came to 50.3%. As for `Cc1nn(C)c(C)c1C(=O)NN1CCOCC1`, the INHIBITION is on record as 27.88%. On to `CN(C)CCN1CCC2(CCCN(C(=O)C3CCC3)C2)CC1`, for which the INHIBITION is -9.47%.

Regarding `COC(=O)c1cc(OCC2CCC2)cc(C(=O)N[C@@H]2CCCNC2)c1`, the INHIBITION is reported as -28.09%. To `O=C(COc1coc(CN2CCOCC2)cc1=O)Nc1ccc(Cl)cc1` belongs 16.49%; to `CCOCCN1CCN(Cc2nnc(C3CC3)o2)CC1C` (stereo not given), -19.75%; to `CC(C)NCC1(O)CCCN(CCC2CCCCC2)C1=O` (stereo not given), 25.35%. In the case of `COC(=O)C(c1cc(F)ccc1F)N(C)C(=O)c1cnc(C)cn1` (stereo not given) it was 60.09%; in that of `CCC(C)c1csc(NC(=O)Cc2csc(-c3nnc[nH]3)n2)n1` (stereo not given), -5.58%. In the case of `O=C(C1CN(c2ncc(F)cn2)CC12CCOCC2)N1CC=CC1` (stereo not given) it was -78.69%.

In the case of `COCCN1CCN(Cc2coc(-c3ccccc3Cl)n2)CC1`, the INHIBITION is recorded as 11.9%. To `COc1ccc(CNCC2CCN(CC(C)O)CC2)c2ccccc12` (stereo not given) belongs 7.54%.

In the case of `CCn1ccnc1CN(C)c1nc(-c2ccc(Cl)cc2)nc2c1CNC2`, the INHIBITION is listed as 5.28%. To `Cc1csc(C(=O)N2CC(S(=O)(=O)C3CCCCC3)C2)c1` belongs -15.37%; to `O=C(Cc1ccc2c(c1)OCCO2)N1CCCC(n2cccn2)C1` (stereo not given), 56.12%. With `COCC(=O)N1CCC2(CCN(Cc3cccnc3)C2)CC1`, the INHIBITION was determined as 51.81%.

With `CC(=O)N1CCN(c2cc(CCNC(=O)C(C)C)nc(C3CC3)n2)CC1`, the INHIBITION was found to be 27.39%. To `CCc1[nH]n(C)c(=N)c1-c1ccc2c(c1)OCO2` belongs 37.53%; to `Cc1noc(C(C)N2CCN(c3ccc(C#N)cn3)CC2)n1` (stereo not given), 25.35%. In the case of `Cc1ccsc1-c1nccn1CCN(C)S(C)(=O)=O`, the INHIBITION is 4.48%. To `c1cnc(N2CCOCC3(CN(Cc4nccs4)CCO3)C2)nc1` (stereo not given) belongs 14.39%; to `CCN1CCC(CC(=O)NCC(O)c2cccc(OC)c2)CC1` (stereo not given), 50.32%. In the case of `CC[C@@]1(O)CCN(CCCOc2ccc(C(N)=O)cc2)C[C@H]1O` it was -15.75%; in that of `O=C(CCc1c[nH]cn1)N1CC[C@@H](c2ccc3ccccc3c2)[C@H](O)C1`, 43.1%; in that of `O=C(CC1=CSC2=NCCN12)N1CCCC(CCc2cccc(F)c2)C1` (stereo not given), -33.45%. To `COc1ccccc1CC(=O)N1CCC(NCc2ccccn2)CC1` belongs 57.64%; to `CN(Cc1ccc(-n2cccn2)cc1)c1nc(N)nc2c1CCNCC2`, 18.01%; to `O=C1N(CC2CCCCC2)CCCC1(O)CN1CCc2[nH]ncc2C1` (stereo not given), 29.9%.

In the case of `CCOC(=O)c1nc(COc2c(C)occc2=O)no1`, the INHIBITION turned out to be 54.13%. In the case of `COC(=O)[C@@H](Nc1nc(C2CCCC2)nc2c1cnn2C)[C@@H](C)O` it was 40.4%. To `O=C1CC(c2cccs2)c2snc(C(=O)O)c2N1` (stereo not given) belongs -4.4%; to `CCc1nnc2n1CCN(C(=O)c1cc3cc(C)ccc3[nH]1)C2`, 37.68%; to `Cc1nc(C)n(CC2CN(c3ccc(C#N)cn3)CCO2)n1` (stereo not given), -16.42%. In the case of `CCOC(=O)c1cc2n(n1)CCCO2` it was 4.95%; in that of `CCc1nc(C2CCCN(C(=O)C3=NN(CC)C(=O)CC3)C2)no1` (stereo not given), 53.19%. For the molecule `CC(C)C1CN(Cc2c[nH]cn2)CCCN1CC1CC1` (stereo not given), the INHIBITION is -28.5%. Take `Cc1nc(Nc2ncc(C)s2)cc(C2CCCN2)n1` (stereo not given): the INHIBITION is -30.88%. In the case of `CN(Cc1ncc(-c2ccccc2)o1)C1CCCN(c2cccnn2)C1` (stereo not given) it was -4.81%; in that of `Cc1cc(S(=O)(=O)Nc2cccc(OC(F)F)c2)sc1C(=O)O`, 68.61%; in that of `COCC(=O)N1CC[C@]2(O)CCN(Cc3cccnc3OC)C[C@@H]2C1`, 56.49%. In the case of `Cc1ccc(N2CCC3(CCN(Cc4csc(C)n4)CC3)CC2)nn1` it was 18.91%; in that of `c1ccc(CN2CCC3(CC2)CC(Nc2nccs2)CO3)nc1` (stereo not given), -14.97%; in that of `COc1ccc(C(C)NCCc2ccc(NC(C)=O)cc2)c(OC)c1` (stereo not given), 26.99%. On to `Cc1nc(C2CCN(S(C)(=O)=O)CC2)nc2c1CCC(=O)N2CC(C)C`, for which the INHIBITION is 0.12%. In the case of `c1ccc(-c2nnc(CNCCn3cccn3)o2)cc1` it was 51.32%; in that of `CNC(=O)c1cc(C)n(-c2cccc(OC)c2)c1C`, 31.7%; in that of `CCN(C(=O)Nc1nccs1)C(C)c1cccc(O)c1` (stereo not given), -81.27%. To `CC(C)c1noc(CS(=O)(=O)CC(=O)NCc2ccccc2)n1` belongs 66.33%; to `CCOCC1CCN(C(=O)C(c2ccccc2F)N(C)C)CC1` (stereo not given), -45.44%; to `CCn1cnnc1CNC(=O)N1CCN(c2ccccc2O)CC1`, -3.06%. In the case of `Cc1cc(C)c2nc(CN3CCC(C#N)CC3)cc(O)c2c1` it was 3.91%; in that of `Cc1nc2c(c(N3CCC4(CCCNC4=O)C3)n1)CCC2` (stereo not given), 27.85%; in that of `COc1ccccc1CN1C[C@@H](F)[C@@H](OCc2nc3ccccc3[nH]2)C1`, -6.21%. Take `Cc1ccc(CN2Cc3cnn(C)c3C(COCC3CC3)C2)o1` (stereo not given): the INHIBITION was determined as 47.63%. In the case of `c1cc(CCNc2ccc(CC3CCNC3)cn2)ccn1` (stereo not given) it was -6.19%; in that of `Fc1ccc(CN2CCC(c3nccnc3-n3ccnc3)CC2)cc1`, 16.87%; in that of `COCCn1cnc2ccc(NC(=O)CCCn3cccn3)cc2c1=O`, 52.05%. In the case of `COC(=O)CNC(=O)c1ccn(-c2ccc(Cl)c(Cl)c2)n1` it was -14.28%. In the case of `Cc1cc(NC(=O)CN2CCC(N(C)Cc3ncc(C)o3)C2)n(C)n1` (stereo not given) it was 57.11%; in that of `Cc1ccc(-c2nnc(CN3CCOC(Cn4cccn4)C3)o2)cc1` (stereo not given), -47.05%.

With `O=C(Cc1ccon1)N1CCc2cc(Br)sc2C1`, the INHIBITION is -10.14%. On to `CCC(C)(C)C(=O)Nc1ccc2ccn(CC(=O)NC)c2c1`, for which the INHIBITION is recorded as 24.51%. In the case of `CNc1cc(C2CCCN2C(=O)c2ccc(=O)[nH]n2)ccn1` (stereo not given) it was 51.88%; in that of `O=C1N(Cc2cccnc2)C[C@H]2CN(S(=O)(=O)c3ccccc3)CCN12`, 40.83%. In the case of `CC(C)C(NC(=O)c1ccc(Cl)cc1Cl)C(=O)Nc1ccn(C)n1` (stereo not given) it was 42.76%. In the case of `CCCc1nnsc1C(=O)NCC1CCN(S(C)(=O)=O)CC1` it was -4.49%.

As for `Cc1cnn(CC2CN(Cc3nc4ccccc4s3)CCO2)c1` (stereo not given), the INHIBITION was determined as 53.98%. To `COc1ccc2c(c1)nc1n2[C@@H](CNCc2nccs2)COC1` belongs 24.42%. To `CCc1ccc(S(=O)(=O)N2CC[C@@](O)(CCOC)[C@H](C)C2)cc1` belongs 26.74%. As to `O=C(NC1CC1)[C@H]1C[C@@H]2CCN(Cc3ccc4c(c3)OCO4)C[C@@H]2O1`, the INHIBITION was found to be 14%. Regarding `COc1ccc(-n2nc(C3CC3)nc2CCn2cnnn2)cc1`, the INHIBITION was -4.15%. To `CS(=O)(=O)NCCNC(=O)NC1(c2ccc(Cl)cc2)CCC1` belongs 43.88%; to `CN(CCc1nccs1)C(=O)CC1(O)CCCCC1`, 25.78%. In the case of `CCCn1nnnc1CN(c1ccc(N2CCOCC2)cc1)C(C)C`, the INHIBITION is on record as 36.28%. To `COCCN(CC1CC1)c1nc(CCN)nc2sc(C)c(C)c12` belongs 13.65%; to `OCc1ccc(-c2c(-c3ccccc3)ncn2CCN2CCOCC2)o1`, -23.34%. In the case of `CN1CCCC(N2CCN(c3nc4ccccn4c3C#N)CC2)C1` (stereo not given) it was 38.1%. In the case of `COc1ccc(CCN(C)C(=O)CN2C(=O)OC[C@@H]2C(C)C)cc1OC` it was -4.77%; in that of `O=C1NC2(CCN(CC3CC3)CC2)CC1c1ccccc1` (stereo not given), 11.18%; in that of `O=C(NCc1cccnc1)[C@@H]1CC[C@@H]2[C@@H](CCN2c2ncccn2)O1`, 25.5%.

Take `O=C(C1CCCO1)N1CCC(n2cc(-c3ccc(F)cc3)nn2)CC1` (stereo not given): the INHIBITION is recorded as 31.51%. To `CCc1cnc(C)nc1NC(C)C(=O)Nc1cc(F)ccc1C` (stereo not given) belongs 20.32%; to `Cn1ccnc1CN1C[C@H]2CN(S(=O)(=O)c3ccccc3)CCN2C1=O`, 15.02%; to `CCc1n[nH]c(C(=O)NCCn2ccnc2C)c1C`, 57.34%. To `O=C(Nc1cnc2n1CCCC2)C1CCCN1C1CCNCC1` (stereo not given) belongs -26.04%; to `Cc1ncsc1CN1Cc2cn(C)nc2C(COCC2CC2)C1` (stereo not given), -64.59%; to `CN1CCN(C)C2(CCN(Cc3ccsc3)CC2)C1=O`, 59.5%. On to `O=C(Cn1cc(C(=O)O)ccc1=O)NCc1ccc(F)c(Cl)c1`, for which the INHIBITION is 11.14%. Turning to `Cn1cc(C(=O)CC2CCCN2C(=O)c2cccc3ncccc23)cn1` (stereo not given), the INHIBITION stood at 51.19%. For `CC(C)N1CCC2(CCCN(C(=O)c3cncn3C)C2)CC1`, the INHIBITION was 51.36%. To `COc1cc(C)nc(N2CCN(C(=O)CN(C)C(C)C)CC2)n1` belongs 10.22%; to `COc1ccc(CNC(=O)N2CCN(C)[C@@H]3CS(=O)(=O)C[C@@H]32)cc1`, -47.18%. In the case of `Cc1cc(C)cc(CN2CCN(Cc3cccc(CCN)c3)CC2=O)c1`, the INHIBITION came out at 61.75%. In the case of `Cc1noc2nc(C3CCN(Cc4ccccn4)CC3)cc(C(F)F)c12` it was -32.4%; in that of `Cc1ccccc1OCC(=O)NCC(c1ccc(N(C)C)cc1)N(C)C` (stereo not given), 36.6%. To `CCN1CC2(CCN(CC3CCCO3)CC2)OC1=O` (stereo not given) belongs 6.85%. To `CCN(C)C(=O)c1cc(-c2cn(C(C)C)cn2)n2ccccc12` belongs 73.98%. Turning to `O=C(c1cnccn1)N1C[C@@H]2[C@@H](C1)OCC(=O)N2CC1CCCC1`, the INHIBITION stood at 31.65%.

On to `COc1ccc(C)cc1NC(=O)Cn1nc(C)c(C#N)c1N`, for which the INHIBITION is on record as 5.32%. In the case of `COc1cc(N2CCC(c3nccn3Cc3ccccc3)CC2)ncn1` it was -2.99%; in that of `CCCc1cc(CNC2CCN(c3nc(C)cc(C)n3)CC2)on1`, 58.59%.

For the molecule `CN(Cc1nnc(C2CC2)n1C)C1CCN(CCc2cnn(C)c2)C1` (stereo not given), the INHIBITION came out at 81.1%.
